Measurements: PubChem BioAssay (Tox21)
Where “and” joins values, the source holds several entries; their conditions need not be identical. Equal entries are not always repeated. Records with an inconclusive call do not appear. Where a call stands in place of a potency, no number is given. Some structures have more than one record in an assay (separate samples or runs), and their calls can disagree. Calls of active or inactive are those of the source. Calls follow the shape of the dose curve; as a rule, active = well fitted curve in the direction sought with a large enough effect in the repeat runs; inconclusive = weak or mixed curves; inactive = no such curve, though single readings can be large; an effect the other way counts as inactive or inconclusive.

Experiments:
[1] = qHTS assay for identifying genotoxic compounds that show differential cytotoxicity against isogenic chicken DT40 cell lines with known DNA damage response pathways - wild type cell line (AID 743012); also: nearly all actives have a fitted effect of over 60% in size; also: potency is read from the fitted curve at half-maximal effect
Outline: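 Endpoint: CellTiter-Glo luminescence, 30 min RT. Cells: wild type DT40, 300/well. Exposure: compounds in DMSO, 40 h, 37 C/5% CO2, after ~0.5 h pre-incubation.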

[2] = qHTS assay for identifying genotoxic compounds that show differential cytotoxicity against isogenic chicken DT40 cell lines with known DNA damage response pathways - Rev3 mutant cell line (AID 743014); also: nearly all actives have a fitted effect of over 55% in size; also: potency is read from the fitted curve at half-maximal effect
[3] = qHTS assay for identifying genotoxic compounds that show differential cytotoxicity against isogenic chicken DT40 cell lines with known DNA damage response pathways - Rad54/Ku70 mutant cell line (AID 743015); also: nearly all actives have a fitted effect of over 60% in size; also: potency is read from the fitted curve at half-maximal effect
[4] = qHTS assay to identify small molecule antagonists of the androgen receptor (AR) signaling pathway - cell viability counter screen (AID 743033; also: nearly all actives have a fitted effect of over 45% in size)
[5] = biological target: Androgen receptor (Homo sapiens) (UniProt P10275); experiment: qHTS assay to identify small molecule agonists of the androgen receptor (AR) signaling pathway using the MDA cell line (AID 743040; also: nearly all actives have a fitted effect of over 20% in size)
Outline: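 Luciferase read-out, ONE-Glo, 30 min RT. Cells: MDA-kb2 AR-luc, MMTV promoter with AR and GR response elements. Compound exposure 16 h, 37C, 0% CO2, after 5 h pre-incubation. qHTS agonist mode.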

[6] = qHTS assay to identify small molecule antagonists of the androgen receptor (AR) signaling pathway using the MDA cell line - cell viability counter screen (AID 743041; also: nearly all actives have a fitted effect of over 45% in size)
Outline: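 Cytotoxicity counter screen: MDA-kb2 AR-luc cells, compound + R1881, 16 h, 37C, 0% CO2; CellTiter-Fluor added at 15.5 h, fluorescence read after 30 min.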

[7] = biological target: Androgen receptor (Homo sapiens) (UniProt P10275); experiment: qHTS assay to identify small molecule antagonists of the androgen receptor (AR) signaling pathway using the MDA cell line (AID 743042; also: nearly all actives have a fitted effect of over 55% in size)
Outline: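 MDA-kb2 breast carcinoma cells carrying MMTV-luciferase (AR/GR responsive) were co-treated with compounds and the agonist R1881 for 16 h at 37C. Inhibition read as ONE-Glo luminescence; CellTiter-Fluor fluorescence measured in parallel for cytotoxicity.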

Androgen receptor (Homo sapiens), sequence (P10275 whole entry, looked up): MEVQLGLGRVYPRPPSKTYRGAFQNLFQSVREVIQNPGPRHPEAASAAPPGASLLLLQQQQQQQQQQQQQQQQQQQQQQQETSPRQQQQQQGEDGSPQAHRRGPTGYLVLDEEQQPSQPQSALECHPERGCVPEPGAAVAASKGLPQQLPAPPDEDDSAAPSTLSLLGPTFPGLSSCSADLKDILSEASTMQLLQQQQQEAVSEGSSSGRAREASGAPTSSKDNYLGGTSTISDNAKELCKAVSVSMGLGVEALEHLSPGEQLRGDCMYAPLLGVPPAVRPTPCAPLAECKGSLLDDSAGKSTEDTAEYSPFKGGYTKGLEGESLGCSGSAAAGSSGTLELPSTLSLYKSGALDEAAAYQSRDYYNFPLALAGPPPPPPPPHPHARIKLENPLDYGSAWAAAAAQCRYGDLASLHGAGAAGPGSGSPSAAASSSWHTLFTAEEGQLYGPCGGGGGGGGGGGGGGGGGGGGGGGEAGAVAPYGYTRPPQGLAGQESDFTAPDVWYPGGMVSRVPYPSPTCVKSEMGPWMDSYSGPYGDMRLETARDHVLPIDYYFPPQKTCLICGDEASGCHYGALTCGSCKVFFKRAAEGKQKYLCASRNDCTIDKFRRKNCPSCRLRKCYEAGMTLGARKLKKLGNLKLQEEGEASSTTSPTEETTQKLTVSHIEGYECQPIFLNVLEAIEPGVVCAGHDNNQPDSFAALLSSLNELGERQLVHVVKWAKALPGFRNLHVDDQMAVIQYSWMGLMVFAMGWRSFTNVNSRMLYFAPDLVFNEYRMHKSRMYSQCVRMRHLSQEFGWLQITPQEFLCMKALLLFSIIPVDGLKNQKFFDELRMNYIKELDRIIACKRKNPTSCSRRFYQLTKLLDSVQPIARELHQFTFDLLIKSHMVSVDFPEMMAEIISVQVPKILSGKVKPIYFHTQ

SMILES | Potency [1] | Potency [2] | Potency [3] | Potency [4] | outcome [5] | Potency [6] | Potency [7]
O=c1cc(-c2ccccc2)oc2cc(O)cc(O)c12 | 54.5 µM (active) | 48.6 µM (active) | 24.3 µM (active) | inactive | inactive | inactive | inactive
CCCCCCCC/C=C\CCCCCCCCCCCC(=O)O | inactive | inactive | inactive | inactive | – | inactive | inactive
CCCCCC[C@@H](O)C/C=C\CCCCCCCC(=O)O | inactive and 29.8 µM (active) | – | inactive and 23.7 µM (active) and 48.6 µM (active) | inactive | – | inactive | –
